Assay results as given in PubChem BioAssay (NCATS).
Where “and” joins values, the source holds several entries; their conditions need not be identical. Equal values may be shown once. Results filed as inconclusive are left out. Entries that show only a call come without a potency. A number with no mark means an inactive call. Calls of active or inactive are those of the source. The call rests on the fitted dose curve; in most records, active means well fitted curve in the direction sought with a large enough effect; inconclusive means small, poorly fitted or top-dose-only effect, or another doubt; inactive means no such curve, though single readings can be large; an effect the other way counts as inactive or inconclusive.

What was measured:
[1] = molecular target: Cellular tumor antigen p53 (Homo sapiens) (UniProt P04637); assay: Primary qHTS for small molecule compounds that upregulate eGFP-tagged delta133p53alpha (in N-terminal) cells. (AID 2060322); conditions: NCI-H358 eGFP-delta133p53alpha fluorescence, 24 h; activation: active compounds read high; further: nearly all actives have a fitted effect of over 75% in size; further: potency means the concentration at half of the fitted maximal effect;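 on activation: cells pre-induced with doxycycline then dosed without doxycycline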
Sequence of Cellular tumor antigen p53 (Homo sapiens) (P04637 whole entry, looked up): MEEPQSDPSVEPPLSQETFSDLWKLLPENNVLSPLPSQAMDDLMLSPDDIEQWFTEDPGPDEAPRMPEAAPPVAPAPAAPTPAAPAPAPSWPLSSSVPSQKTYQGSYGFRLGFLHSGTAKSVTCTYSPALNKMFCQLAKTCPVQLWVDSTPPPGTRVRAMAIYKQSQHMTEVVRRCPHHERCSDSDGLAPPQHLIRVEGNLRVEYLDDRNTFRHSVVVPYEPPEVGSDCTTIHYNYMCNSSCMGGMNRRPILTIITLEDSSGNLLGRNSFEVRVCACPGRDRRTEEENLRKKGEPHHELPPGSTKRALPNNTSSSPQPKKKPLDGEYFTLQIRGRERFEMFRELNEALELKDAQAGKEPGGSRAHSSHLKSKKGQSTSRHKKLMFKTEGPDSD
How it was run: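 NCI-H358 cells pre-induced 24 h with 10 ng/ml doxycycline for eGFP-delta133p53alpha, plated dox-free and exposed 24 h at 37C to titrated compounds. Fixed, Hoechst-stained; gated GFP peak intensity by laser scanning cytometry, normalized to DMSO (0%) and 57.5 uM 5-azacytidine (100%).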

[2] = molecular target: Aldehyde dehydrogenase, mitochondrial (Homo sapiens) (UniProt P05091); assay: qHTS for Inhibitors of the Aldehyde Dehydrogenase Family (ALDH2) Primary screen (AID 2061308); conditions: ALDH2 enzyme inhibition qHTS, 1536-well; series mostly up to 56 µM; further: nearly all actives have a fitted effect of over 55% in size
[3] = molecular target: Retinaldehyde dehydrogenase 3 (Homo sapiens) (UniProt P47895); assay: qHTS for Inhibitors of the Aldehyde Dehydrogenase Family (ALDH1A3) Validation screen (AID 2061312); conditions: ALDH1A3 enzyme inhibition qHTS validation, fluorescence; series mostly up to 84.7 µM; further: nearly all actives have a fitted effect of over 45% in size
[4] = molecular target: Retinaldehyde dehydrogenase 3 (Homo sapiens) (UniProt P47895); assay: qHTS for Inhibitors of the Aldehyde Dehydrogenase Family (ALDH1A3) Primary screen (AID 2061315); conditions: ALDH inhibition qHTS; series mostly up to 56 µM

Compound	activation [1]	Potency [2]	Potency [3]	Potency [4]	Potency [1]
CCCCNc1nc(N)c2[nH]c(=O)n(Cc3ccc(OCCN(C)C)nc3)c2n1	-9.55%	inactive	inactive	inactive	–
CC(C)c1ccc(NC(=O)Cn2cnc3c2c(=O)n(C)c(=O)n3C)cc1	-14.8%	inactive	inactive	inactive	–
COc1cc(Nc2nc3ccccc3nc2NS(=O)(=O)c2cccc(NC(=O)c3ccc(C)c(OC)c3)c2)cc(OC)c1	10%	inactive	inactive	inactive	–
COC(=O)C(CC1CCCC1)c1ccc(S(C)(=O)=O)cc1 (stereo not drawn)	0.955%	inactive	inactive	inactive	–
O=c1[nH]c(=O)n([C@H]2CCCO2)cc1F	-9.6% and 3.34%	inactive	inactive	inactive	–
O=C(O)c1cc(-c2ccccc2)nc2ccccc12	-7.34% and -10% and -1.43%	inactive	inactive	inactive	–
O=C(Nc1cccc(C(F)(F)F)c1)Nc1ccc(Br)cc1-c1nn[nH]n1	-5.73%	inactive	inactive	inactive	–
OC(CC1c2ccccc2-c2cncn21)C1CCCCC1 (stereo not drawn)	-7.16%	inactive	inactive	inactive	–
Cc1ccc(CCCO)c(NCc2ccc3nc(NCCCN4CCOCC4)n(Cc4nc(C)ccc4O)c3c2)c1	14.3%	inactive	inactive	inactive	–
NC(=O)c1ccc(F)c2c1C[C@@H](N(C1CCC1)C1CCC1)CO2	-11.5%	inactive	inactive	inactive	–
Cc1cc(OCCCS(C)(=O)=O)cc(C)c1-c1cccc(COc2ccc3c(c2)OCC3CC(=O)O)c1 (stereo not drawn)	6.68%	inactive	inactive	inactive	–
O=C(O)Cn1nnc(-c2ccc(CN(CCCCOc3ccc(CN4CCCC4)cc3)CCc3ccccc3)cc2)n1	7.16%	inactive	inactive	inactive	–
O=C(COc1ccc(C(=O)c2ccccc2)cc1)NC1CCN(Cc2ccccc2)CC1	-6.68%	inactive	inactive	inactive	–
O=C(Nc1ccccc1)N1CCN(c2nc(-c3ccccc3)ns2)CC1	-13.8%	inactive	inactive	inactive	–
C[C@@H](O[C@H]1OCCN(Cc2nn(P(=O)(O)O)c(=O)[nH]2)[C@H]1c1ccc(F)cc1)c1cc(C(F)(F)F)cc(C(F)(F)F)c1	10%	inactive	inactive	inactive	–
OCC(O)CN1CCN(c2ccccc2)CC1 (stereo not drawn)	-0.837% and 0.955%	inactive	inactive	inactive	–
COc1ccc(N2CCN(C(=O)c3cc4c(s3)-c3ccccc3S(=O)(=O)C4)CC2)cc1	-13.8%	inactive	inactive	inactive	–
CC1CC(OC(=O)C(O)c2ccccc2)CC(C)(C)C1 (stereo not drawn)	1.43%	inactive	inactive	inactive	–
CNc1ccc([N+](=O)[O-])c(Nc2ccc3[nH]ncc3c2)n1	–	inactive	inactive	inactive	10.7 µM (active)
CCOc1ccc(-c2nc(-c3cccc4c3CCC4NCCO)no2)cc1OCC (stereo not drawn)	-0.955%	inactive	inactive	inactive	–
C[C@@H](NC(=O)c1cc(C(=O)N[C@@H](Cc2ccccc2)[C@H](O)CNC2CC2)cc(N(C)S(C)(=O)=O)c1)c1ccccc1	-12.4%	inactive	inactive	inactive	–
CCCCNc1ccc(-c2ccc(CN3CCOCC3)cn2)c(NC2CCC(O)CC2)c1 (stereo not drawn)	1.91%	inactive	inactive	inactive	–
CN(C)CCC[C@]1(c2ccc(F)cc2)OCc2cc(C#N)ccc21	0.477%	inactive	inactive	inactive	–
CCC1(O)CC2c3cc(OC)c(OC)cc3CCN2CC1CC(C)C (stereo not drawn)	3.82%	inactive	inactive	inactive	–
C#CCN(Cc1cc2c(=O)n(C)c(CN3CCN(C)CC3)nc2cc1Cl)c1ccc(C(=O)NCc2cccnc2)cc1	0.955%	inactive	inactive	inactive	–
COc1ccncc1C(=O)NC(=O)Nc1ccc(-c2ccccc2)c(C(F)(F)F)c1	-0.477%	inactive	inactive	inactive	–
O=S(=O)(NC1CCC(c2cc(F)ccc2F)(S(=O)(=O)c2ccc(Cl)cc2)CC1)C(F)(F)F (stereo not drawn)	-16.2%	inactive	inactive	inactive	–
